# PubChem BioAssay AID1117319 (Southern Research Institute, 2015)
# Several values for one entry are separate records, joined by “and”; a condition that tells them apart may be missing. Equal values may be shown once. Hit rate of the full screen: of about 260,000 compounds, about 1,500 (0.58%) were called active. Roughly 5% stayed inconclusive and do not appear here. A selection follows. Entries with a potency or affinity are not part of this list. A number with no mark means an inactive call.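 Rule for the calls: active = inhibition above a set limit at one or more doses, reproduced on every date tested; inconclusive = results disagree between test dates, or hit never tested in dose response; inactive = the rest.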
# Molecular target: Virion infectivity factor (Human immunodeficiency virus type 1 group M subtype B (isolate BH10)) + Virion infectivity factor (Human immunodeficiency virus type 1 group M subtype B (isolate BRU/LAI)) + Virion infectivity factor (Human immunodeficiency virus type 1 group M subtype B (isolate PCV12)) + Virion infectivity factor (Human immunodeficiency virus type 1 group M subtype B (isolate HXB2)) + DNA dC->dU-editing enzyme APOBEC-3G (Homo sapiens) (UniProt P69720+P69721+P69722+P69723+Q9HC16)
# Experiment: HIV-1 Vif–A3G interaction blockers – biochemical, TR-FRET, GST-Vif 1-94, biotin-A3G peptide, dose response retest, primary screen (AID 1117319);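 note: Vif residues 1-94 fused to GST binding biotinylated APOBEC3G peptide 110-148; 0% = full assay without inhibitor and 100% = GST in place of GST-Vif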
# Details: TR-FRET GST-Vif / biotin-A3G peptide binding; active compounds read high
row,SMILES,inhibition
1,COc1ccc(S(=O)(=O)N2CCC3(CC2)CC(=O)c2ccccc2O3)cc1OC,5.1%
2,CCN1C(=O)S/C(=C\c2ccc(N3CCOCC3)cc2C)C1=O,15.3%
3,C=CCN1C(=O)S/C(=C\c2ccc(N3CCOCC3)cc2C)C1=O,-1.96%
4,Cc1cc(=O)oc2c(CN3CCN(C)CC3)c(O)c(Cl)cc12,-0.71%
5,COc1ccccc1NC(=S)NN1CCN(C)CC1,-0.89%
6,Nc1ccc(C(=O)Nc2ccc3nc(-c4cccnc4)[nH]c3c2)cc1,1.2%
7,O=C(Nc1ccc2ccccc2c1)c1cccnc1,-0.18%
8,CC/C(=N\NC(=O)CSc1ncccn1)c1ccc2c(c1)OCCO2,4.58%
9,COc1ccc(-n2c(Cc3cc(=O)[nH]c(=O)[nH]3)nnc2SCC(=O)NC2CCCC2)cc1,2.26%
10,COc1ccc2cc(CN(Cc3ccco3)C(=S)NCC3CCCO3)c(=O)[nH]c2c1 (stereo unspecified),-22.6%
11,CC(=O)Nc1ccc(S(=O)(=O)N2CCc3ccccc3C2)cc1,21.6%
12,NS(=O)(=O)c1ccc(N=Nc2c(O)c(C(=O)O)cc3ccccc23)cc1,24.6%
13,O=C(O)Cc1ccc(N=Cc2c(O)ccc3ccccc23)cc1,5.87%
14,Cn1cnnc1SCC(=O)Nc1ccccc1C(=O)NC1CCCC1,7.03%
15,CC(=O)Nc1cccc(C(=O)NCC2(N3CCCCC3)CCCCC2)c1,3.75%
16,COc1ccc(Oc2ccc(C(F)(F)F)cc2NC(=O)c2ccc(OC)cc2)cc1,-13.5%
17,Cc1ccccc1N1C(=O)C(Cl)=C(N2CCCCCC2)C1=O,4.9%
18,CC(=O)c1cnc(N(C)C)s1,-3.71%
19,Clc1cccc2sc(N3CCCCC3)nc12,0.64%
20,CN1CCN(c2ncc(CN3C(=O)c4ccccc4C3=O)s2)CC1,1.36%
21,O=Cc1cnc(N2CCCCC2)s1,-7.46%
22,CN1CCN(C2=C(Cl)C(=O)N(C3CCCCC3)C2=O)CC1,20.6%
23,O=C(CN1CCc2ccccc21)NN1CC(=O)N(c2ccccc2)CC1=O,1.28%
24,CCOC(=O)c1ccc(NCc2ccncc2)cc1,-1.73%

row,SMILES,inhibition
1,COC(CN1CCc2c(C)nc3c(C#N)cnn3c21)OC,1.49%
2,CN(C)S(=O)(=O)c1cc(NC(=O)[C@H](Cc2ccccc2)N2C(=O)c3ccccc3C2=O)ccc1Cl,15.5%
3,NC(=O)c1sc2nc(-c3ccco3)ccc2c1N,25.6%
4,Nc1c(C(=O)Nc2ccc(Br)cc2)sc2nc(-c3ccco3)ccc12,4.88%
5,N#Cc1ccc(CSc2nnc(-c3ccccc3)n2Cc2ccco2)cc1,3.24%
6,Cc1ccc(-c2nnc(SCc3ccc(C#N)cc3)n2Cc2ccco2)cc1,21.2%
7,COc1cccc(C(=O)OC(C)CN2CCCC2)c1 (stereo unspecified),2.26%
8,COc1ccc(CCC(=O)N2CCN(S(=O)(=O)c3ccc4ccccc4c3)CC2)cc1,-2.65%
9,O=C1c2ccccc2C(O)(c2ccccc2)N1C1CC1 (stereo unspecified),18.6%
10,COc1cc(C(=O)OCCN2CCOCC2)ccc1O,6.52%
11,COc1cc(C(=O)OCCCN2CCOCC2)ccc1O,5.32%
12,CCNc1nc(SC(C)C(=O)OC)nc(N2CCOCC2)n1 (stereo unspecified),2.4%
13,COc1ccc(N2CS(=O)(=O)/C(=C/N(C)C)C2=O)cc1,9.06%
14,COCCCNC(=S)Nc1ccc2nc3n(c(=O)c2c1)CCCCC3,-4.36%
15,CCn1c(O)c(C=NC2CCCC2)sc1=S,5.46%
16,Oc1ccc(C=NC2CCCCC2)c(O)c1,21.7%
17,CCOC(=O)N1CCC(N2CC34C=CC(O3)C(C(=O)Nc3ccc(F)cc3)C4C2=O)CC1 (stereo unspecified),5.89%
18,Cc1ccc(N2C(=O)Nc3cc(Cl)c(Cl)cc3N2O)cc1Cl,4.32%
19,CCN1CCN(CC(=O)Nc2cc(S(=O)(=O)N3CCCCC3)ccc2Cl)CC1,-1.15%
20,CC(C)(C)n1nnnc1C(c1ccc2ncccc2c1)N1CCC(O)CC1 (stereo unspecified),-3.23%
21,CN(C)N1C(N)=C(C#N)C(c2cccc([N+](=O)[O-])c2)C2=C1CC(C)(C)CC2=O (stereo unspecified),-5.57%
22,COc1ccc(C)c2sc(N(CCCN(C)C)C(=O)c3ccc(S(=O)(=O)N(C)C)cc3)nc12,-2.34%
23,CCn1c2ccccc2c2cc(NC(=O)c3ccc(C)c([N+](=O)[O-])c3)ccc21,8.31%
24,CCn1c2ccccc2c2cc(NC(=O)c3cccc([N+](=O)[O-])c3C)ccc21,-6.86%

row,SMILES,inhibition
1,C=CCCCN(Cc1ccccc1)S(=O)(=O)c1ccccc1Br,-1.22%
2,COC(=O)c1cccc(-n2cnnn2)c1,22.2%
3,COc1ccc(C(=O)COC(=O)c2cccc(-n3cnnn3)c2)c(OC)c1,3.56%
4,CCOC(=O)c1cc(-c2ccc(OC)cc2F)nc2c1c(C)nn2CCC#N,15.4%
5,CC1=C(C(=O)OCc2ccccc2)C(c2cccs2)N2C(=O)CCSC2=N1 (stereo unspecified),-5.63%
6,CCOC(=O)CCn1cnc2ccc([N+](=O)[O-])cc2c1=O,10.2%
7,Cc1ccc(-c2ccc(=O)n(CCC(=O)N3CCN(c4cccc(C)c4)C(C)C3)n2)cc1 (stereo unspecified),1.97%
8,CCOC(CNC(=O)c1cccc([N+](=O)[O-])c1)OCC,8.25%
9,O=C1CC(Sc2ncccc2C(=O)O)C(=O)N1 (stereo unspecified),5.46%
10,Cc1cccc2c1NC(=O)C2(O)N1CCCC(C)C1 (stereo unspecified),7.4%
11,C/C(=N\Oc1cccc(F)n1)c1ccc(Cl)cc1Cl,-2.41%
12,CC(C)c1ccc(S(=O)(=O)N2CCN(CC(=O)c3ccc(O)c(O)c3)CC2)cc1,24.8%
13,O=C(CN1CCN(S(=O)(=O)c2ccc(Br)cc2)CC1)c1ccc(O)c(O)c1,23.1%
14,COc1cc(/C=C2\CC(C(C)(C)C)C/C(=C\c3cc(OC)c(OC)c(OC)c3)C2=O)cc(OC)c1OC (stereo unspecified),2.75%
15,CC(C)(C)C1C/C(=C/c2ccccn2)C(=O)/C(=C/c2ccccn2)C1 (stereo unspecified),2.61%
16,CC1C/C(=C/c2ccncc2)C(=O)/C(=C/c2ccncc2)C1 (stereo unspecified),25.8%
17,CC12CCCC(=O)C1CCC(=Cc1ccco1)C2=O (stereo unspecified),2.03%
18,CCC1C/C(=C\c2cccnc2)C(=O)/C(=C/c2cccnc2)C1 (stereo unspecified),9.28%
19,CC1C/C(=C/c2ccccn2)C(=O)/C(=C/c2ccccn2)C1 (stereo unspecified),19.4%
20,CCC(NC(=O)NNC(N)=S)(C(F)(F)F)C(F)(F)F,2.24%
21,CCOc1ccccc1N1CCN(C(=O)c2ccc(-c3ccc(OC(C)=O)cc3)cc2)CC1,-6.48%
22,Cc1cc(C)c(C(=O)CSc2nnc(C)s2)c(C)c1,-3.21%
23,CCOC(=O)C1C(=O)CC(C)(O)C(C(=O)OCC)C1c1cccc(OC(F)(F)C(F)F)c1 (stereo unspecified),1.49%
24,Cc1cccc(OCc2nc(C#N)c(NCc3ccc4c(c3)OCO4)o2)c1,2.3%

row,SMILES,inhibition
1,C[C@H](NC(=O)c1ccco1)C(=O)OCC(=O)N1CC(=O)Nc2ccccc21,1.38%
2,COc1ccccc1NC(=O)CN(c1ccccc1F)S(C)(=O)=O,2.7%
3,Cc1ccc(S(=O)(=O)Nc2cccc(C(=O)N3CCN(c4ccccc4O)CC3)c2)cc1F,-3.67%
4,COc1ncnc2c1ncn2CCCN(C)CCc1ccccn1,3.23%
5,Nc1nc(N)c2c(n1)CN(Cc1ccc(Cl)cc1)C2,-2.69%
6,Cc1cccc(C(=O)N/N=C/c2cc(Br)c(Br)o2)c1,0.73%
7,Cc1ccc(C(=O)N/N=C\c2ccc(-c3ccc(Cl)cc3)o2)cn1,23.4%
8,COC(=O)COc1ccc(S(=O)(=O)Nc2ccc3c(c2)OCCO3)cc1Cl,-0.68%
9,COc1cccc(CNC(=O)CCCNS(=O)(=O)c2cccs2)c1,22.8%
10,COc1cccc(CNC(=O)CCS(=O)(=O)c2cccs2)c1,-7.15%
11,CC1(C)CC(=O)c2cc(OCC(=O)NCCCN3CCN(c4ccc(F)cc4)CC3)ccc2O1,-7.66% and 5.99%
12,O=C(O)CN1C(=O)CNC1=O,-0.07%
13,CC(=O)Nc1ccc(S(=O)(=O)NCC(=O)OCC(=O)NCc2ccco2)cc1,7.01%
14,CCOC(=O)C1CCCN(C(=O)COC(=O)c2cc(=O)c3ccccc3o2)C1 (stereo unspecified),29.1%
15,CC(C)n1cc(CN2CCCC(CNS(=O)(=O)c3cccc4cccnc34)C2)cn1 (stereo unspecified),10.9%
16,COC(=O)c1cccc(-n2c(C)cc(/C=C3\SC(=O)NC3=O)c2C)c1,3.07%
17,Cc1cc(/C=C2\SC(=S)NC2=O)c(C)n1C1CC1,30.7%
18,Cc1cc(/C=C2\SC(N)=NC2=O)c(C)n1-c1ccccc1,19.3%
19,Cc1nn(C)cc1/C=C1\SC(=S)NC1=O,-1.22%
20,Cc1ccc(-n2c(C)cc(/C=C3\SC(=O)NC3=O)c2C)cc1,-6.8%
21,Cc1cc(/C=C2\SC(=S)NC2=O)c(C)n1-c1ccc(O)cc1,71.3%
22,COc1cccc(CNC(=O)Cn2ncc3c(=O)oc4ccccc4c32)c1,-6.25%
23,Cc1cccc(-n2ccc(=O)c(C(=O)O)n2)c1,-11%
24,O=C(Nc1ccc(Cl)c(S(=O)(=O)N2CCOCC2)c1)c1ccccn1,-0.06%
